This note sets out measurements from the supplement of paper PMC9694430.

Holding throughout (assay): thermal shift delta Tm vs DMSO control; higher = stronger stabilization (binding)
Settings in all cases: 12.5 µM; protein concentration 2 µM

For one test, the system named is LOC_OS01G57100-cb003. In outline:
(§1)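 The melting temperature shift given here is a triplicate mean, measured against protein that received only DMSO. Melting temperatures came from Boltzmann fits of differential scanning fluorimetry data on E. coli-expressed, purified rice kinase domain constructs. Each 19.5 μl well contained 2 μM kinase, 100 mM potassium phosphate pH 7.5, 150 mM NaCl, 10% glycerol, 5 × SYPRO Orange and compound in DMSO. Plates were scanned from 25°C to 95°C at 0.05°C/s.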

In another test the test system is LOC_OS01G60330-cb001. The method, boiled down:
as §1

The test system of another test is LOC_OS01G60700-cb002. In outline: as §1
The next test concerns LOC_OS01G63280-cb003. In outline:
as §1

A further test relates to LOC_OS01G67340-cb003. The method, boiled down: as §1
For the next test, the system named is LOC_OS01G70970-cb002. The method, boiled down:
as §1

The next test has as its system LOC_OS02G07810-cb001. In outline: as §1
The test system of another test is LOC_OS02G08530-cb003. The method, boiled down: as §1
Another test has as its system LOC_OS02G14120-cb001. The method, boiled down: as §1
The next test relates to LOC_OS02G17970-cb001. The method, boiled down: as §1
The next test has as its system LOC_OS02G45750-cb003. The method, boiled down:
as §1

The next test has as its system LOC_OS02G54510-cb004. The method, boiled down:
as §1

The subject of the next test is LOC_OS03G04050-cb001. The method, boiled down:
as §1

The next test relates to LOC_OS03G12390-cb001. The method, boiled down: as §1
The subject of the next test is LOC_OS03G27990-cb004. In outline: as §1
Another test relates to LOC_OS03G50450-cb001. In outline:
as §1

In the next test the test system is LOC_OS03G50810-cb003. The method, boiled down:
as §1

For another test, the system named is LOC_OS04G35114-cb001. In outline: as §1
The test system of another test is T1, LOC_OS04G38480-cb003.
T1 sequence (whole entry): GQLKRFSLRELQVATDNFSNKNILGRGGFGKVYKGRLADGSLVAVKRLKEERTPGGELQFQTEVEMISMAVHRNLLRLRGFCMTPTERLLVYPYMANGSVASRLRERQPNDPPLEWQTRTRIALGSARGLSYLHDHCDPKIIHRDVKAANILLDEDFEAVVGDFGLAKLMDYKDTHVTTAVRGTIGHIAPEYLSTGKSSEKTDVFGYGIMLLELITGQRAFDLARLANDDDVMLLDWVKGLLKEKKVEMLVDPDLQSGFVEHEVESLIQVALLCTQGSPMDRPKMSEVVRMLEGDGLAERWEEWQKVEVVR
In outline:
as §1

The test system of the next test is T2, LOC_OS04G41100-cb001.
T2 sequence (whole entry): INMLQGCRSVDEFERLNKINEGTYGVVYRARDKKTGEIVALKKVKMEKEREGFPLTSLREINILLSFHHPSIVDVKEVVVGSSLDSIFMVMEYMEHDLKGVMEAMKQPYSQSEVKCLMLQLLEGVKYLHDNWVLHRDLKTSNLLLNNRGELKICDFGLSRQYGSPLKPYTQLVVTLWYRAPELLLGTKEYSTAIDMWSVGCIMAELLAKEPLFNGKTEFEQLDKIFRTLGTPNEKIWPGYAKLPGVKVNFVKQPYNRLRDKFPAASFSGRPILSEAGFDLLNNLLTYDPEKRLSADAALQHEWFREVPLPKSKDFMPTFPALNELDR
In outline:
as §1

Consider `FC(F)c1nc2ccccc2n1-c1nc(N2CCOCC2)nc(N2CCOCC2)n1`, for which the “thermal shift delta Tm” value with LOC_OS01G57100-cb003 was 0.81 °C; in the test with LOC_OS01G60330-cb001, 1.34 °C; with LOC_OS01G60700-cb002, 1.13 °C; in the test with LOC_OS01G63280-cb003, 0.27 °C; in the test on LOC_OS01G67340-cb003 it was -0.18 °C; with LOC_OS01G70970-cb002 it was 0.47 °C. For the same molecule, the “thermal shift delta Tm” value in the test on LOC_OS02G07810-cb001 was found to be 0.59 °C; with LOC_OS02G08530-cb003 it was 0.83 °C; with LOC_OS02G14120-cb001 it was 0.41 °C; in the test with LOC_OS02G17970-cb001, 0.88 °C; with LOC_OS02G45750-cb003, 0.78 °C; in the test on LOC_OS02G54510-cb004, 0.23 °C. Besides, the “thermal shift delta Tm” value worked out at 0.44 °C with LOC_OS03G04050-cb001; 0.51 °C in the test with LOC_OS03G12390-cb001; 0.31 °C in the test on LOC_OS03G27990-cb004; 0.75 °C in the test with LOC_OS03G50450-cb001; 0.35 °C in the test on LOC_OS03G50810-cb003; 0.03 °C in the test with LOC_OS04G35114-cb001. Besides, the “thermal shift delta Tm” value came to 1.98 °C in the test on LOC_OS04G38480-cb003 and 0.9 °C with LOC_OS04G41100-cb001.

For the molecule `c1cc(-c2cnn3cc(-c4ccc(OCCN5CCCCC5)cc4)cnc23)ccn1` [Dorsomorphin 2HCl], the “thermal shift delta Tm” value in the test with LOC_OS01G57100-cb003 is -0.53 °C; with LOC_OS01G60330-cb001 it was 4.55 °C; with LOC_OS01G60700-cb002, 0.2 °C; in the test on LOC_OS01G63280-cb003 it was 1.5 °C; in the test on LOC_OS01G67340-cb003 it was 6.09 °C; in the test on LOC_OS01G70970-cb002, 8.77 °C. Besides, the “thermal shift delta Tm” value is 0.33 °C in the test on LOC_OS02G07810-cb001; 2.18 °C in the test on LOC_OS02G08530-cb003; 8.01 °C in the test on LOC_OS02G14120-cb001; -0.02 °C with LOC_OS02G17970-cb001; 15.2 °C in the test on LOC_OS02G45750-cb003; 0.73 °C with LOC_OS02G54510-cb004. Moreover, the “thermal shift delta Tm” value in the test on LOC_OS03G04050-cb001 was found to be 0.67 °C; in the test with LOC_OS03G12390-cb001, 1.8 °C; with LOC_OS03G27990-cb004, 9.39 °C; with LOC_OS03G50450-cb001, 1.81 °C; in the test on LOC_OS03G50810-cb003 it was 7.51 °C; in the test on LOC_OS04G35114-cb001 it was 9.17 °C. The “thermal shift delta Tm” value in the test on LOC_OS04G38480-cb003 came out at 3.72 °C; with LOC_OS04G41100-cb001, 3.16 °C.

On to `CN(C)C/C=C/C(=O)Nc1cc2c(Nc3ccc(F)c(Cl)c3)ncnc2cc1O[C@H]1CCOC1` [Afatinib (BIBW2992)], for which the “thermal shift delta Tm” value was 0.75 °C in the test with LOC_OS01G57100-cb003; 0.2 °C in the test with LOC_OS01G60330-cb001; 1 °C in the test on LOC_OS01G60700-cb002; -0.22 °C in the test on LOC_OS01G63280-cb003; -0.42 °C in the test on LOC_OS01G67340-cb003; 0.44 °C in the test with LOC_OS01G70970-cb002. In addition, the “thermal shift delta Tm” value is 0.56 °C with LOC_OS02G07810-cb001; 0.76 °C in the test on LOC_OS02G08530-cb003; 2.04 °C in the test with LOC_OS02G14120-cb001; -0.15 °C in the test on LOC_OS02G17970-cb001; 0.69 °C in the test on LOC_OS02G45750-cb003; -0.42 °C in the test with LOC_OS02G54510-cb004. The “thermal shift delta Tm” value in the test on LOC_OS03G04050-cb001 is 0.26 °C; in the test on LOC_OS03G12390-cb001, 1.35 °C; in the test on LOC_OS03G27990-cb004 it was 0.99 °C; in the test with LOC_OS03G50450-cb001 it was 0.05 °C; in the test with LOC_OS03G50810-cb003, 0.86 °C; in the test with LOC_OS04G35114-cb001, 4.16 °C. Further, the “thermal shift delta Tm” value in the test with LOC_OS04G38480-cb003 stood at 0.66 °C; with LOC_OS04G41100-cb001, 0.51 °C.

In the case of `Cc1cnc(Nc2ccc(OCCN3CCCC3)cc2)nc1Nc1cccc(S(=O)(=O)NC(C)(C)C)c1`, the “thermal shift delta Tm” value in the test with LOC_OS01G57100-cb003 was 2.1 °C; in the test with LOC_OS01G60330-cb001 it was 1.83 °C; in the test on LOC_OS01G60700-cb002, 0.56 °C; in the test with LOC_OS01G63280-cb003 it was 0.21 °C; in the test with LOC_OS01G67340-cb003 it was 0.84 °C; in the test on LOC_OS01G70970-cb002, 2.94 °C. Also, the “thermal shift delta Tm” value with LOC_OS02G07810-cb001 is 0.5 °C; in the test with LOC_OS02G08530-cb003, 2.64 °C; in the test with LOC_OS02G14120-cb001, 7.4 °C; in the test on LOC_OS02G17970-cb001, 0.44 °C; in the test with LOC_OS02G45750-cb003, 2.37 °C; with LOC_OS02G54510-cb004 it was 0.89 °C. For the same molecule, the “thermal shift delta Tm” value in the test with LOC_OS03G04050-cb001 is 0.72 °C; in the test with LOC_OS03G12390-cb001 it was 3.03 °C; with LOC_OS03G27990-cb004, 1.33 °C; in the test on LOC_OS03G50450-cb001 it was 1.51 °C; in the test on LOC_OS03G50810-cb003, 3.13 °C; in the test on LOC_OS04G35114-cb001 it was 3.12 °C. Besides, the “thermal shift delta Tm” value in the test on LOC_OS04G38480-cb003 stood at 1.88 °C; in the test on LOC_OS04G41100-cb001 it was 0.68 °C.

With `Cc1cc(Nc2cc(N3CCN(C)CC3)nc(Sc3ccc(NC(=O)C4CC4)cc3)n2)n[nH]1` [Tozasertib (VX-680, MK-0457)], the “thermal shift delta Tm” value is 1.29 °C in the test on LOC_OS01G57100-cb003; 3.67 °C in the test on LOC_OS01G60330-cb001; 1.21 °C in the test on LOC_OS01G60700-cb002; 0.58 °C in the test with LOC_OS01G63280-cb003; 1.87 °C in the test on LOC_OS01G67340-cb003; 2.62 °C in the test on LOC_OS01G70970-cb002. In addition, the “thermal shift delta Tm” value with LOC_OS02G07810-cb001 worked out at 0.91 °C; in the test with LOC_OS02G08530-cb003, 2.4 °C; with LOC_OS02G14120-cb001, 7.67 °C; in the test on LOC_OS02G17970-cb001 it was 0.93 °C; with LOC_OS02G45750-cb003, 6.99 °C; with LOC_OS02G54510-cb004, 1.33 °C. Moreover, the “thermal shift delta Tm” value with LOC_OS03G04050-cb001 was 0.64 °C; with LOC_OS03G12390-cb001 it was 1.35 °C; in the test with LOC_OS03G27990-cb004, 0.54 °C; with LOC_OS03G50450-cb001, 3.08 °C; in the test on LOC_OS03G50810-cb003, 4.7 °C; in the test with LOC_OS04G35114-cb001 it was 8.53 °C. Further, the entries for the “thermal shift delta Tm” value in the test on LOC_OS04G38480-cb003 and in the test on LOC_OS04G41100-cb001 were 2.62 °C and 2.03 °C, respectively.
